# Assay outcomes from PubChem.
# MITF primary – inhibitors of human MITF; O75030; inhibition, % at 2.6 µM; AID 1259374; AlphaScreen MITF homodimerization, bead proximity signal; 650,000 compounds, 0.91% hits; in the data active means inhibition above about 50%;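 further: 0% = vehicle wells with protein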
# Target sequence (O75030 whole entry, looked up): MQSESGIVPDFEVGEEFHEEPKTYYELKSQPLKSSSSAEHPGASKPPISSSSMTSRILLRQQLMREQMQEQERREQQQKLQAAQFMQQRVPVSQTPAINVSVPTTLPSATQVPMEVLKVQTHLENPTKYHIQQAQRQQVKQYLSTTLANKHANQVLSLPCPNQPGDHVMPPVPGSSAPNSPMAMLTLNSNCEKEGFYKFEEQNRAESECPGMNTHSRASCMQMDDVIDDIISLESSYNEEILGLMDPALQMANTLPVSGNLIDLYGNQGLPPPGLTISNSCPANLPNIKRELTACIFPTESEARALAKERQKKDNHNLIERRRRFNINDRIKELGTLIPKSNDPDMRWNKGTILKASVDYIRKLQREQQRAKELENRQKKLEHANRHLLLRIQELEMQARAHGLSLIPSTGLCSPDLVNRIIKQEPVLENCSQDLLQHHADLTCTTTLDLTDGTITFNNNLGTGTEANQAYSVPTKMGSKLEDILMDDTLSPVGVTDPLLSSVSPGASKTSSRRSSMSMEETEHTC
# GPR151 activ – activates the human receptor GPR151 | Q8TDV0 | PathHunter beta-arrestin GPR151 cells, luminescence | activation, % at 11.2 µM | 650,000 compounds, 1% hits | AID 1508602; in the data active means activation above about 4.9%;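 further: 0% = median of compound wells and 100% = cells with positive control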
# TEAD-YAP inh – TEAD-YAP interaction inhibition; HEK-TIYL cells, TEAD-Gal4/YAP UAS-luciferase luminescence; 640,000 compounds, 1.4% hits; inhibition, % at 9.12 µM; in the data active means inhibition above about 32%;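 further: 0% = median of test compound wells and 100% = reference inhibitor wells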
# FBW7 activator – activators of human E3 ligase FBW7; Q969H0; AlphaScreen FBW7–phospho-cyclin E peptide binding, activator screen; normalized activity (activation), % at 26.1 µM; 650,000 compounds, 0.13% hits; AID 1259310; in the data active means normalized activity above about 1.9%;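 further: purified mutant Fbw7 with reduced substrate affinity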
# * hit, by the source's call; ! = not active in a repeat. Most compounds without a hit are left out; they make up all but 3.5% or so of the library.
SMILES,MITF primary,GPR151 activ,TEAD-YAP inh,FBW7 activator
N#Cc1ccc(/C=N/NC(=O)c2ccc(Cl)cc2)cc1,0,0,9,0
CC1(C2CCN(C(=O)Cc3ccsc3)CC2)NC(=O)N(C2Cc3ccccc3C2)C1=O (stereo unspecified),-6,0,10,0
Cc1ccc(Cl)c(OCC(=O)NN2CCOCC2)c1,9,0,12,0
c1cncc(Nc2nc(NCc3nc4ccccc4[nH]3)c3[nH]cnc3n2)c1,-8,-2,0,3.0*
Cc1cccc(Oc2nc3ccccn3c(=O)c2/C=C(\C#N)C(=O)N2CCOCC2)c1C,18,-1,42*,1
Cc1cccc(-c2nc(N3CCN(c4cccc(Cl)c4)CC3)c3ccccc3n2)c1,8,0,-6,1
CSc1nc2c(c(=O)[nH]c(=O)n2C)n1CCSc1nc2ccccc2s1,5,0,37*,1
COCC(C)n1c(C)cc(C(=O)COC(=O)c2n[nH]c3ccccc23)c1C (stereo unspecified),18,-2,88*,0
COC(=O)/C=C1\S/C(=N\N=C\c2ccc3c(c2)OCO3)NC1=O,-1,-1,-2,0
COCc1cc(CN(C)C2CCCCC2)c(O)c2ncccc12,67*,0,74*,-2
N#C/C(=C\c1ccc2c(c1)OCO2)C(=O)NCc1cccs1,0,0,-6,0
C/C(=N\NC(=O)c1ccc(O)cc1)c1ccccc1F,1,1,-15,0
CC(=O)OCC1OC(SCc2ccccc2F)C(OC(C)=O)C(OC(C)=O)C1OC(C)=O (stereo unspecified),1,1,4,0
O=C1N/C(=N\N=C/c2ccc3c(c2)OCO3)S/C1=C/c1ccc(O)cc1,-5,0,49*,1
CCOC(=O)C1=CN(C(C)C)C=C(C(=O)OCC)C1c1ccccc1OC(C)C,-31,0,4,1
N#C/C(=C\c1ccccc1OCc1ccccc1Cl)C(N)=O,1,2,-9,0
Cc1ccc2cc3c(nc2c1)OCC(=O)N(Cc1ccccc1)C3,3,3,48*,0
CCOC(=O)c1cnc2ccc(OCC)cc2c1NCCCN(CC)CC,-3,0,33*,1
Cc1cc(O)ccc1N/C=C/C(=O)c1ccccc1,-5,-3,74*,0
CCCN1C(=O)C(=O)c2cc(C)ccc21,2,0,-3,0
Cc1ccc(N2CC(C(=O)Nc3nccs3)CC2=O)cc1C (stereo unspecified),4,-1,44*,0
CC(C)Cc1nnc2sc(NC(=O)C(C)C)nn12,3,-1,0,0
CC(=O)Oc1cccc(/C=C2N=C(/C=C/c3ccccc3)OC/2=O)c1,8,1,0,0
CCN(CC)C(=O)C1CCCN(c2nc(NCCN3CCOCC3)c3ncn(C4CCCCC4)c3n2)C1 (stereo unspecified),11,-3,38*,0
COc1ccccc1N1CCN(Cc2cc(COCc3ccccc3)c3cccnc3c2O)CC1,49,0,74*,-1
SMILES,MITF primary,GPR151 activ,TEAD-YAP inh,FBW7 activator
COc1ccccc1CN1CCC(N2CCN(C)CC2)CC1,46,0,10,0
CCCCc1ccc(-n2nnnc2SCC(=O)Nc2sccc2C(N)=O)cc1,-2,0,37*,0
Nc1ccc(OCc2ccccc2Cl)cc1,24,-1,72*,0
COc1ccc(C2C(C#N)=C(N)Oc3c2c(C)nn3-c2ccccc2)cc1OC (stereo unspecified),1,1,-2,0
Cc1ccc(NC(=O)c2ccc([N+](=O)[O-])cc2Cl)c(C)c1,3,-1,-31,0
COc1ccccc1OCC(=O)N/N=C/c1ccccc1,6,0,-1,0
CCOC(=O)C1=CN(C)C=C(C(=O)OCC)C1c1ccc([N+](=O)[O-])cc1,5,0,-2,0
COc1cc(C2C(C(=O)OC3CCCC3)=C(C)NC3=C2C(=O)CC(c2cccs2)C3)cc(OC)c1OC (stereo unspecified),10,-1,8,0
O=C(CSc1ccsc1[N+](=O)[O-])N1CCN(c2ncccn2)CC1,-2,0,-10,0
CCOc1ccc(NC(=O)C(=O)NCN(C(=O)CCl)c2ccccc2)cc1,18,-1,47*,0
CCOc1ccc2nc(N3CCCC3)sc2c1,3,-2,43*,0
CCOC(=O)CNS(=O)(=O)c1ccc([N+](=O)[O-])cc1,0,3,7,0
Cc1csc(NC(=O)CSc2nnc(-c3ccccc3O)n2-c2ccccc2)n1,-1,-1,57*,0
CCCNc1nc(Nc2ccccc2)nc2c1ncn2-c1ccsc1,10,0,55*,0
N#CC1=C(N)Oc2cc3c(cc2C1c1cccc(Br)c1)OCO3 (stereo unspecified),20,0,61*,0
O=C(CCN1CCOCC1)OC1CCCCC1S(=O)(=O)Cc1ccccc1 (stereo unspecified),-6,0,12,0
COc1cccc(/C=N/NC(=O)c2cc(-c3cccn3C)n[nH]2)c1O,18,0,38*,-1
O=C(NCCCN1CCOCC1)c1cc2nc3c(c(C(F)(F)F)n2n1)CCc1ccccc1-3,14,0,5,0
COc1ccc(C(=O)N/N=C/c2ccc(O)c(O)c2)cc1Br,-18,-1,-13,0
CC(=O)Nc1cccc(-c2cnc3c(NCC4CC4)nccn23)c1,7,-1,80*,-1
Cc1cc(Nc2nccc(-c3cc(C#N)cc(N4CCOCC4)c3)n2)ccc1N1CCOCC1,-5,0,-1,0
O=C(NCCSCc1cccs1)Nc1ccccc1,5,0,-20,0
CCOC(=O)C1=C(c2ccccc2)N=c2s/c(=C\c3cc(OC)c(OC)c(OC)c3)c(=O)n2C1c1cccc(OC)c1 (stereo unspecified),11,-1,1,0
CC(=O)Nc1ccc(Nc2nc(-c3ccc(C(=O)NC4CC4)cc3)nc3c2ncn3-c2ccccc2)cc1,1,2,48*,0
COc1cc(/C=C2/SC(N)=NC2=O)cc([N+](=O)[O-])c1O,4,-1,3,0
SMILES,MITF primary,GPR151 activ,TEAD-YAP inh,FBW7 activator
Cn1nnnc1SCc1nnc(-c2ccccc2)o1,-3,1,-25,0
COc1cccc(CN2CCN(S(=O)(=O)c3cccc([N+](=O)[O-])c3)CC2)c1,12,-1,2,0
Cc1ccccc1-n1c(C)cc(/C=C2/C(=N)N3C=CSC3=NC2=O)c1C,-4,-1,97*,0
O=C(O)c1ccc(Nc2nc(-c3ccc(O)c(O)c3)cs2)cc1,92*,-2,-4,0
Cc1cc(C)c(N(C(=O)CCl)C(=O)C2CCCN2C(=O)CCl)c(C)c1 (stereo unspecified),4,1,32*,0
CC1(C)CC(=O)C2=C(C1)OC(N)=C(C#N)C2c1cc(C(C)(C)C)c(O)c(C(C)(C)C)c1 (stereo unspecified),11,1,80*,0
FC(F)(F)c1ccc(Cn2cnc3c(NC4CC4)nc(-c4csc5ccccc45)nc32)cc1,4,1,-6,0
Cc1cc(C)c(CN2CCc3nnc(CCNC(=O)COc4ccccc4)n3CC2)cc1C,0,-1,0,0
Cc1cccc(NC(=O)N2CCC(c3nnc(C4CC4)s3)CC2)c1,9,0,-1,3.1*
